Test results published in PubChem BioAssay (EPA / NIEHS).
Several values for one entry are separate records, joined by “and”; a condition that tells them apart may be missing. Equal values may be shown once. Where a structure was tested more than once in an assay, its records may differ in their call. Activity calls are given as the source filed them. Rule for the calls: active = hit-call score of the fitted dose curve at least 0.9, where 1 is the maximum; inactive = score below 0.9.

How the values were obtained:
[1] = read-out: Vascular cell adhesion molecule 1 (VCAM1), VCAM1 (gene 7412); assay: BSK_CASM3C_VCAM1: BioMAP Diversity Plus: CASM3C Assay for Vascular cell adhesion molecule 1 (VCAM1) Biomarker Activity (AID 2283055); settings: primary human coronary artery smooth muscle cells; actives raise or lower the signal;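 note: VCAM-1 protein level quantified by ELISA on the cells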
[2] = read-out: Collagen III, COL3A1 (gene 1281); assay: BSK_hDFCGF_CollagenIII: BioMAP Diversity Plus: hDFCGF Assay for Collagen III Biomarker Activity (AID 2283056); settings: primary human foreskin fibroblasts; actives raise or lower the signal
In short: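 hDFCGF primary human dermal fibroblasts; 24 h chemical exposure; collagen III by ELISA; bidirectional curve fit vs DMSO baseline (gain or loss of signal).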

[3] = read-out: Epidermal growth factor receptor (EGFR), EGFR (gene 1956); assay: BSK_hDFCGF_EGFR: BioMAP Diversity Plus: hDFCGF Assay for Epidermal growth factor receptor (EGFR) Biomarker Activity (AID 2283057); settings: primary human foreskin fibroblasts; actives raise or lower the signal
In short: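 Cell-based multiplexed assay in primary human foreskin fibroblasts. EGFR is read by ELISA 24 h after treatment and compared with DMSO controls.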

[4] = read-out: Interleukin-8 (IL8), CXCL8 (gene 3576); assay: BSK_hDFCGF_IL8: BioMAP Diversity Plus: hDFCGF Assay for Interleukin-8 (IL8) Biomarker Activity (AID 2283058); settings: primary human foreskin fibroblasts; actives raise or lower the signal
In short: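 ELISA read-out of IL-8 from primary human foreskin fibroblast cultures taken 24 h after dosing; values are bidirectional fits relative to DMSO vehicle.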

[5] = BSK_hDFCGF_Proliferation: Cell Proliferation Assessment in the BioMAP Diversity Plus: hDFCGF Assay (AID 2283059); settings: primary human foreskin fibroblasts;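 note: curves fitted for both rise and fall of signal versus DMSO baseline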
In short: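 Primary human foreskin fibroblasts, sub-confluent; […]; 10% TCA fix, 0.1% SRB stain, A560 total protein. Gain/loss fitted bidirectionally vs DMSO control.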

[6] = read-out: Macrophage colony-stimulating factor (MCSF), CSF1 (gene 1435); assay: BSK_hDFCGF_MCSF: BioMAP Diversity Plus: hDFCGF Assay for Macrophage colony-stimulating factor (MCSF) Biomarker Activity (AID 2283060); settings: primary human foreskin fibroblasts; actives raise or lower the signal
In short: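 ELISA read-out of M-CSF in human dermal foreskin fibroblast cultures, 24 h after chemical dosing; gain or loss of signal fitted bidirectionally relative to DMSO baseline.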

[7] = BSK_hDFCGF_SRB: Viability Assessment in the BioMAP Diversity Plus: hDFCGF Assay (AID 2283061); settings: primary human foreskin fibroblasts;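 note: cells exposed to compound for 24 h before the read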
In short: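 Primary human foreskin fibroblasts; 24 h post-dose; fixed 10% TCA, stained 0.1% SRB, A560 read; total protein as overt cytotoxicity measure; curves fit bidirectionally vs DMSO control.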

[8] = read-out: TIMP metallopeptidase inhibitor 1 (TIMP1), TIMP1 (gene 7076); assay: BSK_hDFCGF_TIMP1: BioMAP Diversity Plus: hDFCGF Assay for TIMP metallopeptidase inhibitor 1 (TIMP1) Biomarker Activity (AID 2283062); settings: primary human foreskin fibroblasts; actives raise or lower the signal
In short: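 ELISA readout of TIMP-1 from human dermal foreskin fibroblast cultures 24 h post-dosing. Curves were fitted in both directions against DMSO baseline, with SRB total-protein staining in parallel cultures as a cytotoxicity check.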

[9] = read-out: Monokine induced gamma interferon (MIG), CXCL9 (gene 4283); assay: BSK_hDFCGF_MIG: BioMAP Diversity Plus: hDFCGF Assay for Monokine induced gamma interferon (MIG) Biomarker Activity (AID 2283063); settings: primary human foreskin fibroblasts; actives raise or lower the signal
In short: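 Fibroblasts (human foreskin, primary) dosed, 24 h, MIG by ELISA; fit bidirectional vs DMSO.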

[10] = read-out: Matrix Metallopeptidase 1 (MMP1), MMP1 (gene 4312); assay: BSK_hDFCGF_MMP1: BioMAP Diversity Plus: hDFCGF Assay for Matrix Metallopeptidase 1 (MMP1) Biomarker Activity (AID 2283064); settings: primary human foreskin fibroblasts; actives raise or lower the signal
In short: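 ELISA read-out of MMP1 from human foreskin fibroblasts (primary skin cells), 24 h post-dose. Gain or loss of signal was fitted bidirectionally versus DMSO negative control; cytotoxicity was checked by SRB in parallel cultures.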

Measured: AC50

CC(C)CCCCCCOC(=O)c1ccc(C(=O)OCCCCCCC(C)C)c(C(=O)OCCCCCCC(C)C)c1
inactive: all assays above

O=C(O)c1cc(N=Nc2ccc(S(=O)(=O)Nc3ccccn3)cc2)ccc1O
inactive: all assays above

O=c1n(CC2CO2)c(=O)n(CC2CO2)c(=O)n1CC1CO1 (configuration not stated)
inactive: [4] | [7] | [8]
active: [1] 18.6 µM | [2] 6.71 µM | [3] 30.7 µM | [5] 4.36 µM | [6] 20 µM | [9] 15.5 µM

CC(=O)c1ccc2c(c1)[C@H](NC(=O)c1ccc(F)cc1)[C@@H](O)C(C)(C)O2
inactive: all assays above

O=C(O)c1cccc(Oc2ccccc2)c1
inactive: all assays above

Cc1ccc(S(=O)(=O)O)cc1C
inactive: all assays above

Cc1[nH]cnc1C[C@H]1CCc2c(C)c3ccccc3n2C1=O
active: [2] 19.2 µM | [5] 21.9 µM
inactive: all other assays above

CC(C)CCO
active: [5] 17.2 µM
inactive: all other assays above

CC1=CC(=O)CC(C)(C)C1
inactive: all assays above

Clc1nc(Cl)c(Cl)c(Cl)c1Cl
inactive: all assays above

O=C(NS(=O)(=O)/C=C/c1ccccc1)c1ccc(F)cc1Cl
active: [5] 12.9 µM
inactive: all other assays above

CCCCC(CC)COC(=O)c1ccc(C(=O)OCC(CC)CCCC)cc1 (configuration not stated)
inactive: all assays above

O=c1[nH]c2ccc(S(=O)CCN3CCC(Cc4ccc(F)cc4)CC3)cc2o1 (configuration not stated)
active: [2] 13.9 µM | [5] 4.49 µM
inactive: all other assays above

Cn1cnc([N+](=O)[O-])c1Sc1ncnc2nc[nH]c12
active: [1] 15.6 µM and 8.5 µM | [2] 4.26 µM | [5] 19.9 µM | [6] 7.13 µM and 9.58 µM
inactive: [1] | [2] | [3] | [4] | [5] | [6] | [7] | [8] | [9] | [10]

O=C1CCCCCN1
inactive: all assays above

COc1ccc(-n2nc(C(F)F)cc2-c2ccc(S(C)=O)cc2)cc1 (configuration not stated)
inactive: all assays above

Cc1ccc(O)cc1
inactive: all assays above

O=C(O)c1cccc(N(Cc2cccnc2)c2ccc(OC(F)F)c(OC(F)F)c2)c1
inactive: all assays above

CCC(C)(C)C(=O)O[C@H]1C[C@@H](C)C=C2C=C[C@H](C)[C@H](CC[C@@H]3C[C@@H](O)CC(=O)O3)[C@H]21
active: [1] 29.8 µM | [2] 33.3 µM | [4] 29.5 µM | [5] 13.9 µM | [6] 26.3 µM | [7] 25.8 µM | [8] 34.2 µM
inactive: [3] | [9]

CCCN(C1CCN(C(=O)C2CCNCC2)CC1)[C@@H]1CCc2ccc(OC)cc2C1
inactive: all assays above

Cc1ccc(N)cc1O
active: [5] 23.9 µM
inactive: all other assays above

CCCCC(CC)COC(=O)CCCCCCCCC(=O)OCC(CC)CCCC (configuration not stated)
inactive: all assays above

CCOC(=O)CC(CC(=O)OCC)(OC(C)=O)C(=O)OCC
inactive: all assays above

CCCC(=O)OCC
inactive: all assays above

CNCc1ccc(NC(=O)c2c[nH]c3c2C(=O)CCC3)cc1
inactive: all assays above

CCOCCO
inactive: all assays above

CCNc1ccccc1
inactive: all assays above

Nc1nc2ncc(CNc3ccc(C(=O)N[C@@H](CCC(=O)O)C(=O)O)cc3)nc2c(=O)[nH]1
inactive: all assays above

C1N2CN3CN1CN(C2)C3
inactive: all assays above

NC(=O)NO
inactive: all assays above

O=P(OC(CCl)CCl)(OC(CCl)CCl)OC(CCl)CCl
active: [2] 12 µM | [5] 16.2 µM
inactive: all other assays above

Oc1ccc2c(c1)-c1ccccc1C2
active: [5] 29.8 µM
inactive: all other assays above

Fc1ccccc1[C@@H](F)COC1CCC(Nc2ncnc3[nH]ncc23)CC1 (some centres not stated)
active: [1] 7.56 µM | [5] 10.3 µM
inactive: all other assays above

Nc1ccc(Nc2ccccc2)cc1
active: [5] 7.37 µM
inactive: all other assays above

COc1cccc(-c2ccc(/C=C\CN3CCCCCC3)cc2Cl)c1
active: [2] 12.1 µM | [3] 32.2 µM | [4] 34.1 µM | [5] 3.59 µM | [6] 22.4 µM | [7] 27.2 µM | [8] 29.1 µM | [9] 34.5 µM | [10] 34.4 µM
inactive: [1]

COCCOc1cc2cc(C(=O)NC3CCN(C(C)C)CC3)n(CC(=O)Nc3ccc(Cl)cn3)c2cn1
inactive: all assays above

COc1ccc2sc(C(=O)Nc3nnn[nH]3)c(OC(C)C)c2c1
active: [2] 5.42 µM | [3] 8.61 µM | [4] 20.5 µM | [5] 12.1 µM | [6] 11.4 µM | [7] 10.3 µM | [8] 7.77 µM | [9] 15.5 µM | [10] 13.9 µM
inactive: [1]

O=C(CCCCCCCCc1cccnc1)N1CCC(C=C(c2ccccc2)c2ccccc2)CC1
active: [1] 37.9 µM | [2] 4.91 µM | [4] 10.7 µM | [5] 5.65 µM | [6] 7.88 µM | [7] 7.83 µM | [8] 7.71 µM | [9] 11.5 µM | [10] 9.34 µM
inactive: [3]

CCCCCCCCO
inactive: all assays above

COc1ccc(/C=C/S(=O)(=O)NC(=O)c2ccc(C)cc2Cl)cc1
active: [5] 13.6 µM
inactive: all other assays above

CC(=O)OCCC(C)C
inactive: all assays above
